The full data set covers some 7,900 targets. This sample favours those with a hit. About 0.6% of all pairs of compound and target were hits. A number with no mark means an inactive call.
What was measured:
Assay in all cases: log2 fold change, soluble protein after heating vs DMSO (PISA); higher = thermal stabilisation; K562 cells, 10 uM, 30 min; active = over 0.2 and 3.5 SD of the protein, either way, in both replicates (recomputed)
[1] = compound: CS(=O)(=O)c1ccc(-c2cnc(N)c(C(=O)Nc3ccccc3)n2)cc1
In short: (§1)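 K562 cells at 2×10^6 cells/mL were treated for 30 min with 10 μM compound, and aliquots were heated for 3 min over 48°C-58°C before pooling. Extraction used PBS with 0.5% NP-40 at 4°C, and soluble protein was the supernatant after 21,000xg for 90 min, measured by TMTpro 16plex LC-MS/MS with channel sums equalised. Thermal stability values, relative to control samples and from duplicates, are log2 fold changes.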

crizotinib = compound: C[C@@H](Oc1cc(-c2cnn(C3CCNCC3)c2)cnc1N)c1c(Cl)ccc(F)c1Cl [crizotinib]
In short: as §1

[2] = compound: C[C@@H]1COCCN1C2=NC(=NC(=C2)C3(CC3)S(=O)(=O)C)C4=C5C=CNC5=CC=C4
In short: as §1

[3] = compound: C[C@H](C1=CC=C(C=C1)C(=O)NC2=C3C=CNC3=NC=C2)N
In short: as §1

duvelisib = compound: C[C@H](Nc1ncnc2nc[nH]c12)c1cc2cccc(Cl)c2c(=O)n1-c1ccccc1 [duvelisib]
In short: as §1

gandotinib = compound: Cc1cc(Nc2cc(CN3CCOCC3)c3nc(C)c(Cc4ccc(Cl)cc4F)n3n2)n[nH]1 [gandotinib]
In short: as §1

tozasertib = compound: Cc1cc(Nc2cc(N3CCN(C)CC3)nc(Sc3ccc(NC(=O)C4CC4)cc3)n2)n[nH]1 [tozasertib]
In short: as §1

[4] = compound: Cc1cc(SCc2sc(-c3ccc(C(F)(F)F)cc3)nc2C)ccc1OCC(=O)O
In short: as §1

doramapimod = compound: Cc1ccc(-n2nc(C(C)(C)C)cc2NC(=O)Nc2ccc(OCCN3CCOCC3)c3ccccc23)cc1 [doramapimod]
In short: as §1

ispinesib = compound: Cc1ccc(C(=O)N(CCCN)[C@@H](c2nc3cc(Cl)ccc3c(=O)n2Cc2ccccc2)C(C)C)cc1 [ispinesib]
In short: as §1

UniProt Q9BVV7, sequence (Q9BVV7 whole entry, looked up): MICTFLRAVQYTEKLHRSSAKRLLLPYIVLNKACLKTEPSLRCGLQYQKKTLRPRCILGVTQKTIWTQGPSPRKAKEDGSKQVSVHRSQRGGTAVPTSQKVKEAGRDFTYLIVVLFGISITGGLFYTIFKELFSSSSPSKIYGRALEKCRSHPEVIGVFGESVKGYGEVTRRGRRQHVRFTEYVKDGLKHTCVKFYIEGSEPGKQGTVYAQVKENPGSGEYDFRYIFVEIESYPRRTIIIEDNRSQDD
UniProt Q9BSF4, sequence (Q9BSF4 whole entry, looked up): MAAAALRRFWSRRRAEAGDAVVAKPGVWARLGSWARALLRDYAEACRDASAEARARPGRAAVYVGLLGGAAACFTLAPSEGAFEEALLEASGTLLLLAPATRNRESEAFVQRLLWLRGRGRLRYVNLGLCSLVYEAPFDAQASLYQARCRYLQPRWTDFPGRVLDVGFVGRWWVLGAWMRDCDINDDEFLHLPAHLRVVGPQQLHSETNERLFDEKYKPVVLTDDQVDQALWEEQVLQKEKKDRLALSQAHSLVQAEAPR
UniProt Q9NXE4, sequence (Q9NXE4 whole entry, looked up): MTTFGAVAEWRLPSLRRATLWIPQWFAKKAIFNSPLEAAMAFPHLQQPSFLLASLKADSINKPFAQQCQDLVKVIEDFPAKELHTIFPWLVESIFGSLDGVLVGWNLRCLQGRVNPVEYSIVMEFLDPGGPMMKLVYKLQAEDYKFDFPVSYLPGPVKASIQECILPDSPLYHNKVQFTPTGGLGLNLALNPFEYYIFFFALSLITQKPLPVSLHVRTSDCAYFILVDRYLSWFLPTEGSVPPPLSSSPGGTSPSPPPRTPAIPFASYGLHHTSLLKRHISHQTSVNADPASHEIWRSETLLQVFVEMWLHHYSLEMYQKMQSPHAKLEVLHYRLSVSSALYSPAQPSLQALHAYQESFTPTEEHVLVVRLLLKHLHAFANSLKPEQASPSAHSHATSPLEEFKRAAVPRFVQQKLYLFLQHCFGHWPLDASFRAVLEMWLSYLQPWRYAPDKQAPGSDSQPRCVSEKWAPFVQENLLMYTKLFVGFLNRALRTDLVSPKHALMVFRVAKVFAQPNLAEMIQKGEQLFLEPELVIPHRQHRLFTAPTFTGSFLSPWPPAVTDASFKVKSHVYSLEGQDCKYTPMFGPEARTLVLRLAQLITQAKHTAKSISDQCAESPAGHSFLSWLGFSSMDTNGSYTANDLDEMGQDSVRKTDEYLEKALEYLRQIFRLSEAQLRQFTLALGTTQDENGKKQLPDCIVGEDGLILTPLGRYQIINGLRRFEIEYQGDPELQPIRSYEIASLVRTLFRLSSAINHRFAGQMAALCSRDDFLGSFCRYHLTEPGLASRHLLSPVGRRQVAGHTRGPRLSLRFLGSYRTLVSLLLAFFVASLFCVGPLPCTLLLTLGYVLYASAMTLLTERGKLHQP
UniProt O15400, sequence (O15400 whole entry, looked up): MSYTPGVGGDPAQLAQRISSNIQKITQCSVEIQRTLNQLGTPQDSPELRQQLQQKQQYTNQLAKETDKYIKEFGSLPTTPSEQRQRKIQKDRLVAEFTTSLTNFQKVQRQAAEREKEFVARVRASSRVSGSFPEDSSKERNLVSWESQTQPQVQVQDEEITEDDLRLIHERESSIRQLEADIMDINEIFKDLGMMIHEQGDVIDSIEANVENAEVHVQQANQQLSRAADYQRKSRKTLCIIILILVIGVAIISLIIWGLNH
UniProt P08240, sequence (P08240 whole entry, looked up): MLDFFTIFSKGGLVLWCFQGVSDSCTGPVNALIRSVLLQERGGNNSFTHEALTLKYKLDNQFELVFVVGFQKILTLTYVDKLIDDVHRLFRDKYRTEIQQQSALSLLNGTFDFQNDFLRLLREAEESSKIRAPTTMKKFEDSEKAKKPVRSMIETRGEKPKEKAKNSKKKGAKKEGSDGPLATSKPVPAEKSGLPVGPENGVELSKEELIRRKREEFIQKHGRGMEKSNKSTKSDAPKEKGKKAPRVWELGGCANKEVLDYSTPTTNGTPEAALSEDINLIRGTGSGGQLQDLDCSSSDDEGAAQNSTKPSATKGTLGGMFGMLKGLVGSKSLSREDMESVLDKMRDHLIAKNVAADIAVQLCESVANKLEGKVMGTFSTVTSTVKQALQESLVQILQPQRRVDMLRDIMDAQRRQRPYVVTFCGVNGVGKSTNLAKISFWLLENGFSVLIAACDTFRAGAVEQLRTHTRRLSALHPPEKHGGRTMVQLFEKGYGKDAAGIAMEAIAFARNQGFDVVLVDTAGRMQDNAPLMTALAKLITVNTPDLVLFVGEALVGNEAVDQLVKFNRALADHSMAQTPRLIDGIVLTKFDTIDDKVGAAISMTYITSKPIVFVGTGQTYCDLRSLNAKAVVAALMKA
UniProt P62318, sequence (P62318 whole entry, looked up): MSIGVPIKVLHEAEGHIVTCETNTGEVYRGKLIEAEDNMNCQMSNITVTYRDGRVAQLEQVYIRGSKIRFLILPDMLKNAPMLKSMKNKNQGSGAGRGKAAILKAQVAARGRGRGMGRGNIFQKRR
UniProt P40763, sequence (P40763 whole entry, looked up): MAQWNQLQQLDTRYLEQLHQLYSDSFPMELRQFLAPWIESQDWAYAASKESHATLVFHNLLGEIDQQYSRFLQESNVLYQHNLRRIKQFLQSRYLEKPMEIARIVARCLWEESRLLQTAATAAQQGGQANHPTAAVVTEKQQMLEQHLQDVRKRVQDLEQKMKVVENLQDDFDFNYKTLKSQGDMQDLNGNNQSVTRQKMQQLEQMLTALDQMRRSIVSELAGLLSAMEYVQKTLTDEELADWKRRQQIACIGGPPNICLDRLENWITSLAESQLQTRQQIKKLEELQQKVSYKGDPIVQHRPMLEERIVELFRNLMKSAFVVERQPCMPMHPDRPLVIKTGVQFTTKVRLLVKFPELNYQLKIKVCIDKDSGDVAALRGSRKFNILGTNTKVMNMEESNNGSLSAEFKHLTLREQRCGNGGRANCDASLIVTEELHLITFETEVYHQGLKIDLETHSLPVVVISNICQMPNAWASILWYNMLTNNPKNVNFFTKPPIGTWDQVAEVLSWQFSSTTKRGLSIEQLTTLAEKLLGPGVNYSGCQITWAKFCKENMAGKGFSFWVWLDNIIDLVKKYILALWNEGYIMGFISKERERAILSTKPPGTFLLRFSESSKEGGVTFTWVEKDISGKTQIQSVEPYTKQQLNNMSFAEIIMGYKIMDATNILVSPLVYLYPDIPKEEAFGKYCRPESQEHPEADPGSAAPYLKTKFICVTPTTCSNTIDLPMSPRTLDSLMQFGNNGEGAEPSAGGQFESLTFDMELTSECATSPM
UniProt Q9Y5W9, sequence (Q9Y5W9 whole entry, looked up): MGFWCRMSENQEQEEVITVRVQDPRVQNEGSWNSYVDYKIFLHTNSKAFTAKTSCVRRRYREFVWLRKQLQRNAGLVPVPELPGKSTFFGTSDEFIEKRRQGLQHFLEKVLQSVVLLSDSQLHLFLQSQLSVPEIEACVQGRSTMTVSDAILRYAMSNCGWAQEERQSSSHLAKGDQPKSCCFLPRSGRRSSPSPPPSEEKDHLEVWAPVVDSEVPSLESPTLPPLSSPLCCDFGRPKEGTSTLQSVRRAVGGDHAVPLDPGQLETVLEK
UniProt Q8N0X7, sequence (Q8N0X7 whole entry, looked up): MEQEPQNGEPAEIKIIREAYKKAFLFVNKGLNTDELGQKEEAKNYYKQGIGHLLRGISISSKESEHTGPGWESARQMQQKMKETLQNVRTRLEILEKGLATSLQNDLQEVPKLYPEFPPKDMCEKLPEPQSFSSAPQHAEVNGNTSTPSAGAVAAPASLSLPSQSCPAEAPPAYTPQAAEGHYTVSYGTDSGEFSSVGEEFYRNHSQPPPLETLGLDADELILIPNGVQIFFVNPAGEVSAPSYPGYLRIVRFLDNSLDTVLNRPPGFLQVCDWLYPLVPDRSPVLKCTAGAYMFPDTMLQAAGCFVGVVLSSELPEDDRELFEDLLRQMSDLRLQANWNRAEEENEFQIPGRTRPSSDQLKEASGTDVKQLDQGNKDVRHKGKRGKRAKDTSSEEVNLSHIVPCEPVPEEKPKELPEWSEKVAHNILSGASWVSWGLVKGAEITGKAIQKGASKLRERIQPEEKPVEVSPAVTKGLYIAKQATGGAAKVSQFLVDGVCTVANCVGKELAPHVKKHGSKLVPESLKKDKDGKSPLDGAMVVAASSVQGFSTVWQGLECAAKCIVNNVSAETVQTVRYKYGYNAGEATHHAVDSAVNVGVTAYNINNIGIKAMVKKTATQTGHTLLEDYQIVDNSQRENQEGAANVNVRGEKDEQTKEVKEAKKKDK
UniProt Q15208, sequence (Q15208 whole entry, looked up): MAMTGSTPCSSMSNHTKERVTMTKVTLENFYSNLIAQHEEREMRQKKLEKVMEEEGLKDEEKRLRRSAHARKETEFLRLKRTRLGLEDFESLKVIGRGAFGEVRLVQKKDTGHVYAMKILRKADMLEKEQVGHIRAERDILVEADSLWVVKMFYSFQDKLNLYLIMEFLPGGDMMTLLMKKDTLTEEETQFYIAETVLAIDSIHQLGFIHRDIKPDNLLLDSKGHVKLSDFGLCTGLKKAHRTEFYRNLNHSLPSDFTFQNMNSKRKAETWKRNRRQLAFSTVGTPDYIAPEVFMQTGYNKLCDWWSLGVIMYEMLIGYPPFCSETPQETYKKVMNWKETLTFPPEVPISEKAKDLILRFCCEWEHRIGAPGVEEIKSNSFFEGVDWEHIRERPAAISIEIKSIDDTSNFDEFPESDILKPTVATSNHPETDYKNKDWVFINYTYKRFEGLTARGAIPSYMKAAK
UniProt Q9Y6I9, sequence (Q9Y6I9 whole entry, looked up): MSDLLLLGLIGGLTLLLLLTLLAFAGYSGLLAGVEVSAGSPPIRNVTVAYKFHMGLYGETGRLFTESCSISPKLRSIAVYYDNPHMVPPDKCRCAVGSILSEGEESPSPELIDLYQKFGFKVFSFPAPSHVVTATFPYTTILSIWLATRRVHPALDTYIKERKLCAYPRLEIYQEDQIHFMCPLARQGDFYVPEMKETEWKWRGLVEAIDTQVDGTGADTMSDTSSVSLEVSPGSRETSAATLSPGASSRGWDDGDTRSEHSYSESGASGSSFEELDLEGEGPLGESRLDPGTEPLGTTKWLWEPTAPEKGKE

Row | Target | log2 fold change [1] | log2 fold change (crizotinib) | log2 fold change [2] | log2 fold change [3] | log2 fold change (duvelisib) | log2 fold change (gandotinib) | log2 fold change (tozasertib) | log2 fold change [4] | log2 fold change (doramapimod) | log2 fold change (ispinesib)
1 | SRPRA (UniProt P08240) | 0.066 | 0.036 | 0.061 | 0.01 | 0.036 | -0.042 | -0.009 | 0.063 | -0.044 | 0.045
2 | STX7 (UniProt O15400) | 0 | -0.187 | 0.015 | -0.042 | -0.023 | -0.18 | -0.021 | -0.055 | 0.04 | -0.246 (active)
3 | SNX11 (UniProt Q9Y5W9) | -0.062 | -0.76 (active) | -0.021 | 0.012 | -0.486 (active) | -0.378 | -0.001 | 0.14 | -0.017 | -0.536 (active)
4 | STAT5B (UniProt P51692) | 0.119 | -0.353 | -0.037 | -0.014 | -0.164 | -0.209 | 0.129 | 0.097 | -0.09 | -0.082
5 | TERF2IP (UniProt Q9NYB0) | -0.021 | 0.085 | -0.072 | -0.099 | 0.016 | 0.028 | 0.108 | 0.005 | -0.019 | 0.044
6 | SNRPD3 (UniProt P62318) | -0.102 | 0.011 | 0.036 | 0.041 | 0.039 | 0.034 | -0.035 | -0.04 | 0.055 | 0.006
7 | TIMM29 (UniProt Q9BSF4) | 0.044 | 0.08 | 0.065 | -0.033 | -0.015 | -0.014 | 0.012 | 0.02 | 0.185 | 0.033
8 | TBRG4 (UniProt Q969Z0) | -0.041 | -0.676 (active) | 0.137 | -0.005 | 0.066 | -0.364 | 0.04 | 0.174 | -0.081 | -0.254
9 | TEX264 (UniProt Q9Y6I9) | 0.361 | 0.079 | 0.064 | 0.176 | 0.037 | -0.059 | 0.113 | -0.028 | 0.039 | -0.016
10 | TIMM21 (UniProt Q9BVV7) | 0.02 | -0.01 | 0.042 | -0.029 | 0.009 | 0.04 | 0.017 | 0.033 | 0.02 | -0.229
11 | SPCS2 (UniProt Q15005) | 0.032 | 0.001 | 0.02 | -0.036 | 0.035 | -0.007 | -0.015 | -0.013 | 0.047 | 0.085
12 | SRPRB (UniProt Q9Y5M8) | -0.006 | 0.01 | 0.059 | -0.042 | 0.012 | 0.055 | -0.017 | 0.083 | -0.026 | 0.055
13 | TAF9 (UniProt Q16594) | -0.029 | 0.043 | 0.007 | 0.116 | 0.009 | -0.047 | -0.034 | -0.131 | -0.019 | -0.007
14 | TFAM (UniProt Q00059) | -0.071 | 0.058 | -0.153 | 0.117 | -0.04 | 0.176 | 0.036 | -0.034 | 0.022 | -0.117
15 | STAT6 (UniProt P42226) | -0.083 | -0.037 | 0.028 | -0.011 | -0.132 | -0.269 | 0.171 | -0.123 | 0.043 | -0.033
16 | STXBP2 isoform 3 (UniProt Q15833) | 0.049 | -0.301 | 0.022 | 0.039 | 0.019 | -0.03 | 0.03 | 0.17 | 0.152 | -0.306
17 | STAT3 (UniProt P40763) | 0.059 | -0.126 | 0.105 | -0.063 | 0 | -0.184 | 0.073 | 0.088 | -0.009 | -0.03
18 | SMG1 (UniProt Q96Q15) | 0.04 | 0.012 | -0.083 | 0.016 | 0.02 | -0.024 | -0.013 | 0.098 | 0.051 | 0.033
19 | STK39 (UniProt Q9UEW8) | 0.109 | -0.174 | 0.028 | 0.061 | 0.007 | -0.038 | -0.049 | 0.048 | -0.027 | -0.038
20 | SMARCE1 (UniProt Q969G3) | -0.088 | 0.011 | 0.048 | 0.093 | 0.014 | -0.087 | 0.091 | 0.135 | 0.052 | 0.048
21 | TBC1D10B (UniProt Q4KMP7) | 0.012 | -0.04 | 0.013 | -0.153 | 0 | 0.046 | -0.022 | 0.092 | 0.021 | 0.083
22 | STK38 (UniProt Q15208) | 0.081 | -0.087 | 0.089 | -0.031 | 0.052 | -0.024 | 0.065 | 0.072 | -0.011 | 0.026
23 | TLK2 isoform 2 (UniProt Q86UE8) | -0.063 | -0.031 | 0.139 | -0.095 | -0.007 | 0.165 | -0.047 | -0.07 | -0.042 | 0.019
24 | SNW1 (UniProt Q13573) | -0.035 | 0.068 | -0.062 | 0.015 | -0.016 | 0.045 | -0.015 | -0.045 | 0 | -0.048
25 | SPART (UniProt Q8N0X7) | 0.006 | -0.107 | 0.056 | 0.101 | 0.053 | -0.088 | 0.044 | 0.055 | 0.014 | -0.001
26 | SUCLA2 (UniProt Q9P2R7) | 0.034 | 0.001 | 0.087 | -0.011 | 0.04 | -0.058 | -0.043 | 0.012 | 0.003 | -0.064
27 | TAOK3 (UniProt Q9H2K8) | -0.051 | -0.03 | -0.008 | -0.13 | 0.014 | -0.08 | 0.011 | 0.057 | 0.023 | 0.01
28 | SLC25A36 (UniProt Q96CQ1) | 0.016 | 0.067 | -0.061 | -0.011 | 0.195 | 0.313 | -0.059 | -0.089 | -0.027 | -0.021
29 | SMPD4 isoform 4 (UniProt Q9NXE4) | -0.026 | -0.215 | 0.005 | 0.01 | 0.091 | -0.133 | -0.086 | 0.025 | 0.002 | -0.255

Reference: the supplement of paper PMC10849652
